Results: PubChem BioAssay AID1159580 (chemical genetic matrix, 2015)
The campaign covered roughly 5,500 compounds. About 2,000 (36%) were called active. Roughly 18% stayed inconclusive and do not appear here. No stated cut-off is given here; in the data, active means normalized growth mostly below about 0.91 (no sharp cut-off); inconclusive means no clear call, values can overlap the other calls; inactive means mostly above about 0.92. The list shows a part of the results.

Assay: chemical genetic growth profiling, strain panel (AID 1159580);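 further: tested at 20 µM; growth read once vehicle control cultures reached saturation at 30 °C; 1 = growth at the plate median or of vehicle wells; lower values mean less growth of the strain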
Conditions: growth OD
[1] = S. cerevisiae deletion strains, locus YBR229C, strain ROT2, active compounds read low
[2] = S. cerevisiae deletion strains, locus YDL101C, strain DUN1, active compounds read low
[3] = S. cerevisiae deletion strains, locus YDR150W, strain NUM1, active compounds read low
[4] = S. cerevisiae deletion strains, locus YEL061C, strain CIN8, active compounds read low
[5] = S. cerevisiae deletion strains, locus YHR030C, strain SLT2, active compounds read low
[6] = S. cerevisiae deletion strains, locus YHR087W, strain rtc3, active compounds read low
[7] = S. cerevisiae deletion strains, locus YJR043C, strain POL32, active compounds read low
[8] = S. cerevisiae deletion strains, locus YJR075W, strain HOC1, active compounds read low
[9] = S. cerevisiae deletion strains, locus YLR039C, strain RIC1, active compounds read low
[10] = S. cerevisiae deletion strains, locus YLR058C, strain SHM2 (second series), active compounds read low
[11] = S. cerevisiae deletion strains, locus YLR085C, strain ARP6, active compounds read low
[12] = S. cerevisiae deletion strains, locus YLR262C, strain YPT6, active compounds read low
[13] = S. cerevisiae deletion strains, locus YML094W, strain GIM5, active compounds read low
[14] = S. cerevisiae deletion strains, locus YMR219W, strain ESC1, active compounds read low
[15] = S. cerevisiae deletion strains, locus YMR263W, strain SAP30, active compounds read low
[16] = S. cerevisiae deletion strains, locus YMR307W, strain GAS1, active compounds read low
[17] = S. cerevisiae deletion strains, locus YNL153C, strain GIM3, active compounds read low
[18] = S. cerevisiae deletion strains, locus YNL298W, strain CLA4 (second series), active compounds read low
[19] = S. cerevisiae deletion strains, locus YNL322C, strain KRE1, active compounds read low
[20] = S. cerevisiae deletion strains, locus YNR030W, strain Alg12, active compounds read low
[21] = S. cerevisiae deletion strains, locus YPL055C, strain LGE1, active compounds read low
[22] = S. cerevisiae deletion strains, locus YPL241C, strain CIN2, active compounds read low
[23] = S. cerevisiae deletion strains, locus YPR135W, strain CTF4, active compounds read low
[24] = S. cerevisiae strains, strain wild type, active compounds read low

Measured: normalized growth

O=c1[nH]c(-c2cc(Br)cs2)nc2ccc(Cl)cc12
inactive: S. cerevisiae deletion strains, locus YAL013W, strain DEP1, active compounds read low 1.01 | [1] 1.01 | [2] 1 | [3] 0.938 | [4] 1.01 | [5] 1.03 | [6] 1.04 | [7] 1.01 | [8] 1.06 | [9] 1.1 | [10] 1 | [11] 1.06 | [12] 1.07 | [13] 1.04 | [15] 0.954 | [16] 1.06 | [17] 1.04 | [18] 1.04 | [19] 1.01 | [20] 1.04 | [21] 0.896 | [22] 0.999 | [23] 1.07 | [24] 1.02
active: [14] 1.13 [resistant]

O=c1[nH]cnc2ccc(Br)cc12
inactive: [1] 1.01 | [2] 0.98 | S. cerevisiae deletion strains, locus YDL134C, strain PPH21, active compounds read low 1.01 | [3] 0.918 | [4] 0.998 | S. cerevisiae deletion strains, locus YGR078C, strain PAC10, active compounds read low 1 | [5] 0.994 | [6] 1.01 | S. cerevisiae deletion strains, locus YJL187C, strain SWE1, active compounds read low 1.01 | [7] 1.02 | [8] 1.01 | S. cerevisiae deletion strains, locus YKL190W, strain CNB1, active compounds read low 1.01 | [9] 1.02 | [10] 1.01 | [11] 1.01 | [12] 1.01 | [13] 0.98 | [14] 1.01 | [15] 0.949 | [16] 1.02 | [17] 1 | [18] 1.04 | [19] 1.01 | [20] 1.01 | [21] 0.921 | [22] 1.01 | [23] 0.97 | [24] 1

O=C(NC(Cc1cc(=O)[nH]c2ccccc12)C(=O)O)c1ccc(Cl)cc1 (configuration not stated)
inactive: S. cerevisiae deletion strains, locus YAL021C, strain ccr4, active compounds read low 1.01 | S. cerevisiae deletion strains, locus YAL026C, strain drs2, active compounds read low 1 | S. cerevisiae deletion strains, locus YAL030W, strain snc1, active compounds read low 1 | S. cerevisiae deletion strains, locus YBL061C, strain skt5, active compounds read low 1 | S. cerevisiae deletion strains, locus YBR009C, strain hhf1, active compounds read low 1.01 | S. cerevisiae deletion strains, locus YBR023C, strain chs3, active compounds read low 1.01 | S. cerevisiae deletion strains, locus YBR171W, strain sec66, active compounds read low 0.992 | S. cerevisiae deletion strains, locus YBR231C, strain swc5, active compounds read low 0.994 | S. cerevisiae deletion strains, locus YBR279W, strain paf1, active compounds read low 0.997 | S. cerevisiae deletion strains, locus YCL011C, strain gbp2, active compounds read low 1 | S. cerevisiae deletion strains, locus YCL016C, strain dcc1, active compounds read low 0.994 | S. cerevisiae deletion strains, locus YCL061C, strain MRC1, active compounds read low 0.994 | S. cerevisiae deletion strains, locus YCL069W, strain vba3, active compounds read low 1 | S. cerevisiae deletion strains, locus YCR088W, strain abp1, active compounds read low 0.994 | S. cerevisiae deletion strains, locus YDL005C, strain med2, active compounds read low 1 | S. cerevisiae deletion strains, locus YDL040C, strain nat1, active compounds read low 1 | S. cerevisiae deletion strains, locus YDR001C, strain nth1, active compounds read low 0.997 | S. cerevisiae deletion strains, locus YDR069C, strain doa4, active compounds read low 1 | S. cerevisiae deletion strains, locus YDR137W, strain rgp1, active compounds read low 0.969 | S. cerevisiae deletion strains, locus YDR159W, strain sac3, active compounds read low 1.01 | S. cerevisiae deletion strains, locus YDR195W, strain ref2 0.972 | S. cerevisiae deletion strains, locus YDR297W, strain sur2, active compounds read low 1.01 | S. cerevisiae deletion strains, locus YDR334W, strain swr1, active compounds read low 1.02 | S. cerevisiae deletion strains, locus YDR335W, strain msn5, active compounds read low 1 | S. cerevisiae deletion strains, locus YDR392W, strain spt3, active compounds read low 1.03 | S. cerevisiae deletion strains, locus YEL003W, strain gim4, active compounds read low 0.998 | S. cerevisiae deletion strains, locus YEL037C, strain rad23, active compounds read low 0.982 | S. cerevisiae deletion strains, locus YEL061C, strain CIN8 (second series), active compounds read low 1 | S. cerevisiae deletion strains, locus YER015W, strain faa2, active compounds read low 1.01 | S. cerevisiae deletion strains, locus YER016W, strain bim1, active compounds read low 1 | S. cerevisiae deletion strains, locus YER111C, strain swi4, active compounds read low 0.999 | S. cerevisiae deletion strains, locus YER155C, strain BEM2 (second series), active compounds read low 1 | S. cerevisiae deletion strains, locus YFR010W, strain ubp6, active compounds read low 0.995 | S. cerevisiae deletion strains, locus YGL167C, strain pmr1, active compounds read low 1.01 | S. cerevisiae deletion strains, locus YGL173C, strain kem1, active compounds read low 1.01 | S. cerevisiae deletion strains, locus YGL227W, strain vid30, active compounds read low 1 | S. cerevisiae deletion strains, locus YGL240W, strain doc1, active compounds read low 0.998 | S. cerevisiae deletion strains, locus YGL253W, strain hxk2, active compounds read low 1 | S. cerevisiae deletion strains, locus YHR013C, strain ard1, active compounds read low 1 | S. cerevisiae deletion strains, locus YHR027C, strain rpn1, active compounds read low 0.996 | [5] 0.993 | S. cerevisiae deletion strains, locus YHR079C, strain IRE1, active compounds read low 0.99 | S. cerevisiae deletion strains, locus YHR142W, strain chs7, active compounds read low 0.986 | S. cerevisiae deletion strains, locus YJL092W, strain hpr5, active compounds read low 0.998 | S. cerevisiae deletion strains, locus YJL095W, strain BCK1 (second series), active compounds read low 0.997 | S. cerevisiae deletion strains, locus YJL095W, strain BCK1, active compounds read low 0.988 | S. cerevisiae deletion strains, locus YJL115W, strain asf1, active compounds read low 1 | S. cerevisiae deletion strains, locus YJL129C, strain trk1, active compounds read low 1 | S. cerevisiae deletion strains, locus YJL154C, strain vps35, active compounds read low 1 | S. cerevisiae deletion strains, locus YJL164C, strain tpk1, active compounds read low 1 | S. cerevisiae deletion strains, locus YJL166W, strain qcr8, active compounds read low 0.995 | S. cerevisiae deletion strains, locus YJR066W, strain TOR1, active compounds read low 0.913 | S. cerevisiae deletion strains, locus YKL160W, strain elf1, active compounds read low 0.998 | S. cerevisiae deletion strains, locus YKR026C, strain gcn3, active compounds read low 0.994 | S. cerevisiae deletion strains, locus YKR091W, strain srl3, active compounds read low 1 | S. cerevisiae deletion strains, locus YLL001W, strain dnm1, active compounds read low 0.997 | S. cerevisiae deletion strains, locus YLL026W, active compounds read low 1 | S. cerevisiae deletion strains, locus YLL041C, strain sdh2, active compounds read low 0.997 | S. cerevisiae deletion strains, locus YLR027C, strain aat2, active compounds read low 0.994 | S. cerevisiae deletion strains, locus YLR113W, strain HOG1, active compounds read low 0.995 | S. cerevisiae deletion strains, locus YLR221C, strain rsa3, active compounds read low 0.999 | S. cerevisiae deletion strains, locus YLR258W, strain gsy2, active compounds read low 1 | S. cerevisiae deletion strains, locus YLR262C, strain YPT6 (second series), active compounds read low 1 | S. cerevisiae deletion strains, locus YLR320W, strain mms22, active compounds read low 0.996 | S. cerevisiae deletion strains, locus YLR342W, strain FKS1, active compounds read low 0.991 | S. cerevisiae deletion strains, locus YLR357W, strain rsc2, active compounds read low 0.993 | S. cerevisiae deletion strains, locus YLR370C, strain arc18, active compounds read low 1 | S. cerevisiae deletion strains, locus YLR384C, strain iki3, active compounds read low 0.998 | S. cerevisiae deletion strains, locus YML120C, strain ndi1, active compounds read low 1 | S. cerevisiae deletion strains, locus YMR058W, strain fet3, active compounds read low 1.01 | S. cerevisiae deletion strains, locus YMR125W, strain sto1, active compounds read low 1.01 | S. cerevisiae deletion strains, locus YMR129W, active compounds read low 0.983 | S. cerevisiae deletion strains, locus YMR205C, strain PFK2, active compounds read low 0.997 | S. cerevisiae deletion strains, locus YMR231W, strain pep5, active compounds read low 1.01 | S. cerevisiae deletion strains, locus YNL071W, strain lat1, active compounds read low 1.01 | S. cerevisiae deletion strains, locus YNL183C, strain NPR1, active compounds read low 0.934 | S. cerevisiae deletion strains, locus YNL209W, strain ssb2, active compounds read low 1 | S. cerevisiae deletion strains, locus YNL248C, strain rpa49, active compounds read low 0.994 | S. cerevisiae deletion strains, locus YNL322C, strain KRE1 (second series), active compounds read low 0.992 | S. cerevisiae deletion strains, locus YNR049C, strain mso1, active compounds read low 0.986 | S. cerevisiae deletion strains, locus YOR001W, strain rrp6, active compounds read low 0.988 | S. cerevisiae deletion strains, locus YOR070C, strain gyp1, active compounds read low 1.01 | S. cerevisiae deletion strains, locus YOR080W, strain dia2, active compounds read low 0.998 | S. cerevisiae deletion strains, locus YOR083W, strain WHI5, active compounds read low 1 | S. cerevisiae deletion strains, locus YOR106W, strain vam3, active compounds read low 0.993 | S. cerevisiae deletion strains, locus YOR231W, strain MKK1, active compounds read low 0.988 | S. cerevisiae deletion strains, locus YOR265W, strain rbl2, active compounds read low 1 | S. cerevisiae deletion strains, locus YOR270C, strain vph1, active compounds read low 1.03 | S. cerevisiae deletion strains, locus YOR290C, strain snf2, active compounds read low 1.01 | S. cerevisiae deletion strains, locus YPL051W, strain arl3, active compounds read low 1.01 | S. cerevisiae deletion strains, locus YPL078C, strain atp4, active compounds read low 0.999 | S. cerevisiae deletion strains, locus YPL106C, strain sse1, active compounds read low 1.01 | S. cerevisiae deletion strains, locus YPL240C, strain hsp82, active compounds read low 0.982 | S. cerevisiae deletion strains, locus YPL256C, strain CLN2, active compounds read low 1.01
